# Data: PubChem BioAssay AID504339 (National Center for Advancing Translational Sciences (NCATS), 2011)
# Among all 390,000 compounds or so, about 17,000 (4.4%) were called active. Where a call stands in place of a potency, no number is given. Another 8% or so got no clear call; they are omitted. This is one part of a sample in which actives are shown more often than they occur. Calls come from the whole dose curve; as a rule, active = well fitted inhibition curve with a large enough effect; inconclusive = small, poorly fitted or top-dose-only effect; inactive = no such curve, though single readings can be large or run the other way.
# Target: Lysine-specific demethylase 4A (Homo sapiens) (UniProt O75164)
# Assay: qHTS Assay for Inhibitors of JMJD2A-Tudor Domain; note: nearly all actives have a fitted effect of over 50% in size
# Conditions: AlphaScreen JMJD2A-Tudor / H3K4me3 peptide binding; series mostly up to 114 µM
# Potency is the fitted concentration of half-maximal effect.
# Sequence of Lysine-specific demethylase 4A (Homo sapiens) (O75164 whole entry, looked up, the tested form may be a part): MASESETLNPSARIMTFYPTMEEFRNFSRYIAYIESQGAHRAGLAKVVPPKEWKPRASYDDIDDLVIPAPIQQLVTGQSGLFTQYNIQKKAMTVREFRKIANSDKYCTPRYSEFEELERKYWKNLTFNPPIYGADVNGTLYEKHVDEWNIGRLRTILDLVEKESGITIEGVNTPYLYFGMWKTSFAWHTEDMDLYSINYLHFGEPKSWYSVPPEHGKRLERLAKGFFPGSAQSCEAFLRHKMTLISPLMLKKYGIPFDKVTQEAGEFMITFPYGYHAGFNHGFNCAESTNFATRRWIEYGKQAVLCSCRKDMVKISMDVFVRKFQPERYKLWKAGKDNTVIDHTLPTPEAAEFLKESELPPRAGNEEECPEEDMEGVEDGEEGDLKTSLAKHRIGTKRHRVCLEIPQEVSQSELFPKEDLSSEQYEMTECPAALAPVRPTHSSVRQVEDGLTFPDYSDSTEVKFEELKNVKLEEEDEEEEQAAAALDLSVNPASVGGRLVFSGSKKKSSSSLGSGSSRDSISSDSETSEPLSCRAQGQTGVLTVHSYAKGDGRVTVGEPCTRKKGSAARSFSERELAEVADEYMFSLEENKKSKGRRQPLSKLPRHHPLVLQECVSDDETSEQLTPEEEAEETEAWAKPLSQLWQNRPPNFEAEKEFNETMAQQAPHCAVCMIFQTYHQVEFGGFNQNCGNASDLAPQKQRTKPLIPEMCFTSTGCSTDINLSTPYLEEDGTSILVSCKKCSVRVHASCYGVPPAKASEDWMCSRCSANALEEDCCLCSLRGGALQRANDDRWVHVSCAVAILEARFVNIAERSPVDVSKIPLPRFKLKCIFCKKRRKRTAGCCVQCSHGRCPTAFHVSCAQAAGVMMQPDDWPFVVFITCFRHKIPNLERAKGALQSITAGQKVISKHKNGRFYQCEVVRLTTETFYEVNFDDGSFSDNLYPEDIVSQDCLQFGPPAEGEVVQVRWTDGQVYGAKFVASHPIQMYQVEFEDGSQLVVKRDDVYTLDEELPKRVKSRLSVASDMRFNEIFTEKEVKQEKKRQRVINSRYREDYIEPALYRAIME
row,SMILES,Potency
1,CCC1CCCCN1C(=S)Nc1ccc(SC(F)F)cc1 (stereo not drawn),inactive
2,COc1cccc2sc(NNC(=O)c3nc4ccccc4s3)nc12,50.1 µM (active)
3,COc1ccc2c(c1)c(=O)c(S(=O)(=O)c1ccc(F)cc1)cn2CC(=O)Nc1ccc(C)cc1C,inactive
4,COc1ccc(-c2cn3c(n2)sc2cc(C(=O)Nc4ccc(F)cc4)ccc23)cc1,inactive
5,COC(=O)c1ccc(NC(=O)CCc2c(C)nn(-c3ccc(N4CCCC4)nn3)c2C)cc1,inactive
6,COc1ccc(NC(=O)NC2CC3CCCC(C2)N3Cc2ccccc2)cc1 (stereo not drawn),inactive
7,Cc1ccc(OCC(=O)Oc2ccccc2[N+](=O)[O-])cc1,inactive
8,Cc1nnc(N2CCC(C(=O)Nc3ccc(F)cc3)CC2)c2nn(-c3ccc(Cl)cc3)c(C)c12,inactive
9,O=C(O)C(c1ccccc1)N1C(=O)/C(=C\c2ccc(-c3cccc(Cl)c3)o2)SC1=S (stereo not drawn),20 µM (active)
10,COc1cc(Cl)ccc1Nc1ncc(C(=O)N2CCN(c3ccccc3OC)CC2)c2ccccc12,inactive
11,COc1ccccc1OCCOc1ccc(/C=C2\C(=N)N3N=C(C)SC3=NC2=O)cc1,inactive
12,NC(=O)C1CCN(Cc2nc3c(Br)cc(Br)cc3c(=O)[nH]2)CC1,3.16 µM (active)
13,CC1C(=O)N(Cc2ccccc2)c2ccccc2N1C(=O)c1ccccc1 (stereo not drawn),inactive
14,COc1cccc(NC(=O)N2CCN(C(=O)c3nsc4ccccc34)CC2)c1,inactive
15,C#CCOCCOCCOCCNc1nc(N2CCOCC2)nc(N2CCN(C(=O)[C@H](Cc3ccc(O)cc3)n3cc(CCO)nn3)CC2)n1,inactive
16,CC(C)C1N=C2c3ccccc3N=C(SCC(=O)c3ccc(O)c(O)c3)N2C1=O (stereo not drawn),3.16 µM (active)
17,C[C@H](NC(=O)c1nc[nH]c1C(=O)NCC(=O)OC(C)(C)C)c1ccccc1,inactive
18,COc1ccccc1CNC(=O)CCCCn1c(=O)c2ccccc2n(CC(=O)Nc2cc(Cl)ccc2C)c1=O,inactive
19,Cc1ccc(S(=O)(=O)CC(=O)NC(C)c2ccccc2)cc1 (stereo not drawn),inactive
20,CC(OC(=O)CN1C(=O)COc2ccccc21)C(=O)NCc1ccc(F)cc1 (stereo not drawn),inactive
21,COc1ccc(C(=O)COC(=O)C(O)c2ccccc2)c(OC)c1 (stereo not drawn),inactive
22,CCOc1ccc(NC(=O)C(=O)NCCc2csc3nc(-c4ccccc4F)nn23)cc1,inactive
23,Cc1c(C(=O)Nc2cccc(Cl)c2)oc2ccc(S(=O)(=O)N3CCOCC3)cc12,inactive
24,Cc1ccc(S(=O)(=O)N2CCC(N3CCCCCC3)CC2)cc1,0.891 µM (active)
25,COC(=O)c1ccc(/C=N/OCC(=O)Nc2cc(F)ccc2F)cc1,inactive
26,CC1CCN(CCC(=O)Nc2ccccc2)CC1,inactive
27,Cc1cc2n(n1)C(c1cc(C(C)(C)C)c(O)cc1O)Nc1ccccc1-2 (stereo not drawn),inactive
28,COc1ccc(-c2nc(SCC(=O)N3CCCCC3C)n[nH]2)cc1 (stereo not drawn),inactive
